# Source: PubChem
# Sm TGR block – qHTS Assay for the Inhibitors of Schistosoma Mansoni Peroxiredoxins; Schistosoma mansoni thioredoxin glutathione reductase (TGR), Q962Y6; purified TGR, DTNB reduction, TNB absorbance 405 nm; Potency, µM (series often up to 114 µM), for inactives: at the highest dose activity change, negative = inhibition, most hits filed as inhibitors; actives 3% (n = 360,000); note: % is set by controls: 0 for no effect and ±100 for the full control effect; nearly all actives have a fitted effect of over 60% in size
#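 First, TGR (20 nM dispensed) and NADPH were mixed with compound. Second, a 15 min room-temperature incubation followed. Third, further NADPH and then DTNB were added to start the reaction. Finally, TNB absorbance was monitored kinetically.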
# RE007 growth inh – qHTS Assay for Inhibitors of the HIV-1 protein Vpr. S. pombe RE007 Vpr strain, BacTiter-Glo ATP luminescence, 24 h. Potency, µM (highest dose often 92.2 µM), without a hit: at the top dose activity change, negative = less growth, actives largely listed as inhibitors. actives 0.21% (n = 360,000); active = well fitted falling curve with a large enough effect; inconclusive = small, poorly fitted or top-dose-only effect; inactive = no such curve, though single readings can be large or run the other way; note: % is set by controls: 0 for no effect and ±100 for the full control effect; nearly all actives have a fitted effect of over 50% in size
#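 Fission yeast RE007 carrying one integrated HIV-1 vpr copy, seeded at OD 0.01 in PMG+AL medium with 23 nL pinned compound. Grown 24 h at 30 degrees; viability read by BacTiter-Glo luminescence after 5 min.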
# AmpC no deterg – qHTS Inhibitors of AmpC Beta-Lactamase (assay without detergent); Potency, µM (doses to about 57.1 µM), without a hit: at the top dose activity change, negative = inhibition, actives largely listed as inhibitors; AmpC nitrocefin hydrolysis, absorbance 480 nm, 0.0001% Triton; actives 0.52% (n = 330,000); AID 485341, 2010;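 note: plate controls were no compound for no effect and no enzyme for full effect; nearly all actives have a fitted effect of over 20% in size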
# Target sequence (P00811 whole entry, looked up): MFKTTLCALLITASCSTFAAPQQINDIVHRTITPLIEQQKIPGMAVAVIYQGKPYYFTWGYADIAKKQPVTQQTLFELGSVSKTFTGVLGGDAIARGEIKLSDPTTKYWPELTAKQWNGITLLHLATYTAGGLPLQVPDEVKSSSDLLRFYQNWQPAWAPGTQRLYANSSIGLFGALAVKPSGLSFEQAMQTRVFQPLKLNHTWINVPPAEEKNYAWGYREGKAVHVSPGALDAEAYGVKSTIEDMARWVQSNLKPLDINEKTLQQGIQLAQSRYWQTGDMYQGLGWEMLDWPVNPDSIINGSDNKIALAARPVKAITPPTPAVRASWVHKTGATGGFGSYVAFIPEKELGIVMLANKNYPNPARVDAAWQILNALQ
#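 AmpC (5.3 nM in the dispensed reagent) in 20 mM phosphate pH 7.0 with 0.01% (detergent screen) or 0.0001% Triton X-100 was preincubated with compounds for 15 min at room temperature. Nitrocefin was then added from an 800 uM solution, and hydrolysis was followed at 480 nm.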
# TbPYK inhibitor – qHTS of Trypanosoma Brucei Inhibitors; actives 0.12% (n = 410,000); AID 624173, 2012; TbPYK enzyme, Kinase-Glo Plus ATP luminescence, 45 min; Potency, µM (series often up to 76.8 µM), inactives show at the top dose activity, negative = inhibition, hits mostly inhibitors; note: % is set by controls: 0 for no effect and ±100 for the full control effect; nearly all actives have a fitted effect of over 50% in size
#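 Glycolytic pyruvate kinase of T. brucei was incubated with substrate, test compound and 130 uM ADP for 45 minutes at room temperature. Luminescent Kinase-Glo Plus signal was measured after 10 minutes.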
# SARS PLpro yeast – qHTS of Yeast-based Assay for SARS-CoV PLP. S. cerevisiae expressing SARS-CoV PLpro, growth rescue. Potency, µM (top dose mostly 32.9 µM), inactives show at the top dose activity, positive = growth rescue, most hits filed as activators. actives 0.19% (n = 330,000). AID 485353, 2010; calls by dose curve; note: 0% is about no effect; nearly all actives have a fitted effect of over 55% in size
# AmpC detergent – qHTS Inhibitors of AmpC Beta-Lactamase (assay with detergent); P00811; AmpC hydrolysis of nitrocefin, absorbance 480 nm, 0.01% Triton; Potency, µM (titrated, usually from 114 µM), for the others: at the highest dose activity change, negative = inhibition, actives largely listed as inhibitors; actives 0.041% (n = 370,000);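 note: 0% = no-compound wells and -100% = no-enzyme wells; nearly all actives have a fitted effect of over 25% in size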
#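 20 mM phosphate pH 7.0 + 0.01% (detergent screen) or 0.0001% Triton X-100; 5.3 nM AmpC reagent; cpd preinc 15 min RT; nitrocefin (800 uM stock) to start; A480 q20 s × 4 min; Activity was normalised to no-enzyme and no-compound control wells.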
# * marks the source's active call; other numbers are inactive results; ? = inconclusive; . = no result shown; ! = not confirmed by another sample; [ ] = dose if it differs, or a comment. Shown are actives, neighbours in structure and some others; about 3.3% of the full set was active somewhere. Unless noted, calls come from the whole dose curve; as a rule, active = well fitted curve in the direction sought with a large enough effect; inconclusive = small, poorly fitted or top-dose-only effect, or another doubt; inactive = no such curve, though single readings can be large; an effect the other way counts as inactive or inconclusive. Potency is the fitted concentration of half-maximal effect.
SMILES,Sm TGR block,RE007 growth inh,AmpC no deterg,TbPYK inhibitor,SARS PLpro yeast,AmpC detergent
Cc1ccc(C(=O)CSc2nc(-c3ccccc3)ccc2C#N)cc1,0%,13%,-31%,-9%,-23%,-12%
CC1=CC(=O)C(C(C)C)=CC1=NC(=O)c1ccc(C)cc1,3.2µM*,-8%,-15%,?,-2%,-8%
Cc1ccccc1NC(=O)CSc1nc(-c2ccco2)nc2cc(=O)[nH]n12,40µM*,.,.,-4%,.,-1%
Cc1ccc2c(=O)cc(C(=O)Nc3ccc(S(=O)(=O)N4CCCCC4C)cc3)oc2c1C (stereo not drawn),13%,.,.,-7%,.,16%
Cc1ccc(OCC(=O)NCc2ccco2)cc1C,35µM*,?,-15%,-10%,-9%,?
CCN(Cc1ccccc1)S(=O)(=O)c1ccc(F)c(C(=O)Nc2ccc(C(C)C)cc2)c1,8%,.,.,1%,.,-7%
COc1cc(-c2noc(C)c2C#CC2(O)CCCCC2)cc(OC)c1OC,?,14%,105%,-3%,-5%,-14%
CCN1CCN(CCCNC(=O)CS(=O)(=O)Cc2nc(-c3cccc(OC)c3)oc2C)CC1,-17%,-2%,28%,2%,3%,-4%
O=C(NCCc1ccccc1)c1ccc(CS(=O)Cc2ccc(Cl)cc2)o1 (stereo not drawn),35µM*!,16%,52%,0%,11%,2%
NC(=S)N=Nc1ccc(NN=C(N)N)cc1,50µM*,-20%,-24%,?,2%,?
CC1(C)Oc2cc(N)c([N+](=O)[O-])cc2O1,7%,-2%,-9%,-12%,-5%,-13%
O=C(Cc1sc(Nc2ccccc2)nc1-c1ccccc1)NCc1ccccn1,25µM*,2%,-46%[11.4 µM],?,1%,-8%
COc1cc(C=C2C(=O)C=CC2=O)ccc1O,.,2µM*,.,3.5µM*,.,.
CC(C)CCNC(=O)C1CCN(C(=O)N2CCOc3ccc(Cl)cc32)CC1,-13%,.,.,-8%,.,11%
CCOC(=O)c1ccccc1NC(=O)c1cc2c(s1)-c1ccccc1SC2,0%,.,.,-1%,.,-1%
CCOc1ccc(CCNC(=O)c2nn(C)c3c2CSc2ccc(C)cc2-3)cc1OCC,11%,.,.,5%,.,4%
O=S(=O)(c1ccc(Br)cc1)c1nc(-c2ccco2)oc1NCCCn1ccnc1,22µM*,7%,121%,-2%,0%,-1%
NC(C(=O)O)C(c1ccccc1)C(F)F (stereo not drawn),56µM*,-8%,-11%,5%,-1%,0%
CCc1ccc(C2CC(=O)Nc3cc4c(cc32)OCO4)cc1 (stereo not drawn),-4%,.,.,-3%,.,-9%
O=C(CCc1nc2cccnc2n1-c1ccccc1)Nc1ccc(Cl)c(Cl)c1,-3%,.,.,1%,.,-9%
COc1ccccc1NC(=O)CNC(=O)Cn1c(C)cc2ccccc2c1=O,0%,-4%,12%,6%,5%,-2%
CCOC(=O)C1CCN(C2CC(=O)N(c3cccc(Cl)c3)C2=O)CC1 (stereo not drawn),-48%,10µM*,-6%,-15%,-10%,-9%
CCOC(=O)c1[nH]c(C)c(CCC(=O)Nc2cccc(C(F)(F)F)c2)c1C,-8%,.,.,1%,.,22%
COc1cc(C(Nc2ccccn2)c2ccc3ccc(C)nc3c2O)cc(OC)c1O (stereo not drawn),0.35µM*,16%,50%,33%,5%,-7%
Cc1ccc(SC(=O)c2c([N+](=O)[O-])c(C)nn2C)cc1,5.6µM*,?,14%,-1%,-3%,-7%
SMILES,Sm TGR block,RE007 growth inh,AmpC no deterg,TbPYK inhibitor,SARS PLpro yeast,AmpC detergent
Cc1ccc(CNC(=O)C2CCN(C(=O)c3cnn(-c4ccccc4)c3-n3cccc3)CC2)cc1,-2%,.,.,-5%,.,-2%
CCN(Cc1ccccc1)C(=O)Cn1cnc2c1c(=O)n(C)c(=O)n2C,13%,-3%,-3%,1%,2%,4%
O=C(NCc1ccccc1F)c1cc2ccccn2n1,7%,.,.,4%,.,2%
O=C(CN1C(=O)NC2(CCCC2)C1=O)Nc1cccc(Cl)c1Cl,-4%,13%,-3%,-3%,0%,?
COc1ccccc1Nc1cc(C)nc2nc(-c3ccccc3)nn12,-4%,.,.,-2%,.,-4%
COc1cc(Nc2c(C#N)cnc3cc(OCCCN4CCN(C)CC4)c(OC)cc23)c(Cl)cc1Cl,.,.,.,5%,.,.
CC(C)OCCCNc1ncnc2sc3c(c12)CCCC3,-2%,.,.,1%,.,18%
CC(C)c1ccc(NC(=O)c2cnc3sc(N4CCCC4)nn3c2=O)cc1,25%,.,.,1%,.,11%
O=C1c2ccccc2-c2onc3c(N4CCN(CCO)CC4)cc(N4CCN(C(=O)c5ccco5)CC4)c1c23,3.5µM*,-14%,185%,-13%,-4%,-11%
O=S(=O)(c1ccccc1)c1nc(-c2ccc(F)cc2)oc1NCC1CCCO1 (stereo not drawn),45µM*,15%,-8%,2%,-6%,-5%
Cc1nn(-c2ccccc2)c(C)c1C(=O)OCC(=O)NCc1ccco1,18µM*,0%,-11%,3%,-4%,3%
O=C(Cn1cnc2sc(-c3ccccc3)cc2c1=O)NCc1ccccc1,2%,0%,-28%,-2%,2%,?
CC(=O)c1ccc(N2C(=O)C3C(C2=O)C(C(=O)c2ccc(Cl)cc2)N2CCCC32)cc1 (stereo not drawn),13µM*,-7%,-22%,-20%,-6%,?
O=C(Nc1ccc(O)cc1)c1cc2ccccc2c(=O)s1,-7%,6%,-25%,-2%,-1%,0%
Cc1cc(C(=O)CSc2nncs2)c(C)n1-c1ccc2c(c1)OCO2,-30%,10%,0.28µM*,-9%,-9%,?
Cc1nc(CNC(=O)CC2C(=O)NCCN2Cc2ccoc2)nc2c1CCCC2 (stereo not drawn),14µM*,11%,-3%,-11%,-3%,-4%
